“And” between values parts separate entries of the source, which are not always exact repeats. Equal values may be shown once. This is part of a sample that, as a whole, favours compounds with a hit. Of some 79,000 tested, about 15% had one in any assay. Some compounds were tested as several samples or in several runs, with calls that do not always agree. The source made the active and inactive calls. No stated cut-off is given here; in the data, active means growth inhibition above about 70%; inactive means the rest.
Tests used:
[1] = NCI Yeast Anticancer Drug Screen. Data for the rad50 strain (AID 155);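 further: 0% = growth of vehicle-only cultures of the same strain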; details: S. cerevisiae rad50 strain growth inhibition, stronger effect = higher value
How it was run: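 Relative growth inhibition (compound vs vehicle) was measured in yeast with a defined repair-gene alteration.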

[2] = NCI Yeast Anticancer Drug Screen. Data for the mec2-1 strain (AID 157); details: S. cerevisiae mec2-1 strain, stronger effect = higher value
How it was run: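 Each compound was tested on mec2-1 yeast, a strain altered in DNA damage repair or cell cycle control. Growth inhibition is reported relative to vehicle.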

[3] = NCI Yeast Anticancer Drug Screen. Data for the sgs1 mgt1 strain (AID 161);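 further: 0% = growth of cultures given vehicle only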; details: S. cerevisiae sgs1 mgt1 strain, stronger effect = higher value
How it was run: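 Test agents were incubated with a DNA-repair-mutant yeast strain. Growth was then read and compared against vehicle-treated controls.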

[4] = NCI Yeast Anticancer Drug Screen. Data for the cln2 rad14 strain (AID 165);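 further: 0% = growth equal to vehicle treated cultures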; details: S. cerevisiae cln2 rad14 strain, stronger effect = higher value
How it was run: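 Test compounds were added to cln2 rad14 yeast cultures; inhibition of growth was then determined by comparison with vehicle treatment.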

[5] = NCI Yeast Anticancer Drug Screen. Data for the bub3 strain (AID 167); details: S. cerevisiae bub3 mutant strain, stronger effect = higher value
How it was run: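 Screening used yeast with an engineered genetic alteration affecting cell cycle control. Compound-exposed cultures were compared with vehicle cultures, and reduced growth was taken as inhibition.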

[6] = NCI Yeast Anticancer Drug Screen. Data for the mlh1 rad18 strain (AID 175); details: S. cerevisiae mlh1 rad18 strain growth inhibition, stronger effect = higher value
How it was run: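 Inhibition values reflect reduced growth of mutant yeast versus vehicle-treated controls following compound exposure; the mutations affect DNA damage repair.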

[7] = at 5.0 µM (retest, dose inferred, filed as 0.5)
[8] = at 50.0 µM (retest, dose inferred, filed as 5.0)

SMILES | growth inhibition [1, 7] | growth inhibition [1, 8] | growth inhibition ([1]; at 50.0 µM) | growth inhibition [2, 7] | growth inhibition [2, 8] | growth inhibition ([2]; at 50.0 µM) | growth inhibition [3, 7] | growth inhibition [3, 8] | growth inhibition ([3]; at 50.0 µM) | growth inhibition [4, 7] | growth inhibition [4, 8] | growth inhibition ([4]; at 50.0 µM) | growth inhibition [5, 7] | growth inhibition [5, 8] | growth inhibition ([5]; at 50.0 µM) | growth inhibition [6, 7] | growth inhibition [6, 8] | growth inhibition ([6]; at 50.0 µM)
CC(=O)Nc1nc(N)c2ncn(C3OC(C(O)CO)C(O)C3O)c2n1 (stereo not given) | 0% (inactive) | 1% (inactive) | 1.75% (inactive) and -3.5% (inactive) | 0% (inactive) | 1% (inactive) | 0.35% (inactive) and -7.5% (inactive) | -3% (inactive) | -1% (inactive) | 3% (inactive) and 1.8% (inactive) | 1% (inactive) | 0% (inactive) | 53.5% (inactive) and -80% (inactive) | 1% (inactive) | 0% (inactive) | -10.2% (inactive) and 10.1% (inactive) | -1% (inactive) | 3% (inactive) | 18.9% (inactive) and -12.4% (inactive)
O=C1CCC(c2ccccc2)(C2(c3ccccc3)CCC(=O)O2)O1 (stereo not given) | 1% (inactive) | 7% (inactive) | 17.4% (inactive) and 59.5% (inactive) | -4% (inactive) | 4% (inactive) | 4.8% (inactive) and 50.9% (inactive) | 3% (inactive) | 57% (inactive) | 12.4% (inactive) and 70.5% (active) | 4% (inactive) | 52% (inactive) | 4.35% (inactive) and 13.1% (inactive) | 2% (inactive) | 21% (inactive) | 13.8% (inactive) and 10.7% (inactive) | 4% (inactive) | 47% (inactive) | -0.2% (inactive) and 63.1% (inactive)
CS(=O)(=O)OC1CC(n2ccc(=O)[nH]c2=O)OC1COC(c1ccccc1)(c1ccccc1)c1ccccc1 (stereo not given) | -14% (inactive) | 95% (active) | 14.9% (inactive) and 97% (active) | -4% (inactive) | 95% (active) | -4.6% (inactive) and 97% (active) | -17% (inactive) | 54% (inactive) | 11.3% (inactive) and 50.5% (inactive) | 0% (inactive) | 92% (active) | 2.9% (inactive) and 96.3% (active) | -3% (inactive) | 86% (active) | 7.25% (inactive) and 97.8% (active) | 0% (inactive) | 97% (active) | 5.6% (inactive) and 97% (active)
Cc1cc2c(C(C)C)c(O)c(O)c(C=Nc3ccccc3S)c2c(O)c1-c1c(C)cc2c(C(C)C)c(O)c(O)c(C=Nc3ccccc3S)c2c1O | -3% (inactive) | 53% (inactive) | 36.2% (inactive) | -12% (inactive) | 28% (inactive) | 55% (inactive) | -4% (inactive) | 4% (inactive) | 57.3% (inactive) | -9% (inactive) | 16% (inactive) | 44.6% (inactive) | -8% (inactive) | 45% (inactive) | 39.5% (inactive) | -5% (inactive) | 66% (inactive) | 53.5% (inactive)
CCCc1cc(=O)oc2c3c(c4c(c12)OC(C)(C)CC4)O[C@@H](C)[C@H](C)[C@H]3O | 8% (inactive) | 90% (active) | -6.95% (inactive) and 80.1% (active) | -20% (inactive) | 95% (active) | -18.8% (inactive) and 90% (active) | -1% (inactive) | 93% (active) | 3.65% (inactive) and 89.6% (active) | 21% (inactive) | 94% (active) | 10.9% (inactive) and 88.7% (active) | 0% (inactive) | 92% (active) | 16.3% (inactive) and 87.8% (active) | -6% (inactive) | 93% (active) | 8.05% (inactive) and 85.9% (active)
O=C1C(CN2CCCCC2)CCCC1CN1CCCCC1 (stereo not given) | 0% (inactive) | 25% (inactive) | 13.3% (inactive) and 4.85% (inactive) | 2% (inactive) | 44% (inactive) | -11.6% (inactive) and 24.8% (inactive) | 1% (inactive) | 29% (inactive) | 10.4% (inactive) and 31.3% (inactive) | -4% (inactive) | 6% (inactive) | -46.1% (inactive) and 41.2% (inactive) | -4% (inactive) | 20% (inactive) | -3.9% (inactive) and 59.3% (inactive) | -1% (inactive) | 29% (inactive) | 3.2% (inactive) and 10.4% (inactive)
Cc1ccc(S(=O)(=O)Nc2cc(S(=O)(=O)O)c(N)c3c2C(=O)c2ccccc2C3=O)cc1 | 51% (inactive) | 99% (active) | 60.2% (inactive) | 47% (inactive) | 99% (active) | 30.4% (inactive) | 25% (inactive) | 65% (inactive) | 62.8% (inactive) | 43% (inactive) | 89% (active) | 66.2% (inactive) | 45% (inactive) | 78% (active) | 60.1% (inactive) | 53% (inactive) | 99% (active) | 60.5% (inactive)
COc1cc2c(c3c1/c(=N/N(C)C)c1ccccc1n3C)C=CC(C)(C)O2 | 23% (inactive) | 85% (active) | 69.3% (inactive) | 24% (inactive) | 85% (active) | 1% (inactive) | 36% (inactive) | 91% (active) | 55.5% (inactive) | -10% (inactive) | 60% (inactive) | -42.3% (inactive) | 38% (inactive) | 96% (active) | -15.7% (inactive) | 38% (inactive) | 93% (active) | 44.8% (inactive)
Nc1ncnc2c(C3OC(CO)C(O)C3O)scc12 (stereo not given) | 12% (inactive) | 36% (inactive) | 15.8% (inactive) | 12% (inactive) | 40% (inactive) | 26.4% (inactive) | 7% (inactive) | 42% (inactive) | 39.4% (inactive) | 21% (inactive) | 5% (inactive) | 30.9% (inactive) | -21% (inactive) | 30% (inactive) | 47.6% (inactive) | 14% (inactive) | 63% (inactive) | 39.4% (inactive)
CCCCCC[C@H](C/C=C\CCCCCCCC(=O)OC)OC(C)=O | -6% (inactive) | 27% (inactive) | -0.2% (inactive) and -4.1% (inactive) | -4% (inactive) | 69% (inactive) | 2.25% (inactive) and -0.75% (inactive) | -6% (inactive) | 42% (inactive) | 29.2% (inactive) and -40.8% (inactive) | -1% (inactive) | -4% (inactive) | 73.5% (active) and 54.6% (inactive) | -6% (inactive) | 92% (active) | 3.65% (inactive) and -26.2% (inactive) | -3% (inactive) | 21% (inactive) | 9.45% (inactive) and -22.9% (inactive)
CCCC(O)c1ccc(C)cc1 (stereo not given) | 11% (inactive) and 1% (inactive) | 20% (inactive) and 2% (inactive) | 12.8% (inactive) and -26.4% (inactive) | 4% (inactive) and 3% (inactive) | 21% (inactive) and -2% (inactive) | 33.5% (inactive) and -6.65% (inactive) | 5% (inactive) and 0% (inactive) | 33% (inactive) and -1% (inactive) | 0.4% (inactive) and 15.7% (inactive) | 5% (inactive) and -1% (inactive) | 10% (inactive) and 0% (inactive) | -43.6% (inactive) and 18.9% (inactive) | -2% (inactive) and -3% (inactive) | 98% (active) and -10% (inactive) | -6.05% (inactive) and 14.9% (inactive) | 7% (inactive) and 5% (inactive) | 21% (inactive) and 7% (inactive) | 6.2% (inactive) and -10.3% (inactive)
CN1CCN(CCCN2c3ccccc3Sc3ccc(C(F)(F)F)cc32)CC1 | -13% (inactive) and -1% (inactive) | 98% (active) and 94% (active) | 98.8% (active) and 83.9% (active) | -9% (inactive) and -29% (inactive) | 98% (active) and 70% (active) | 99.2% (active) and 83.9% (active) | -7% (inactive) and 0% (inactive) | 95% (active) and 73% (active) | 99.2% (active) and 84.9% (active) | -31% (inactive) and 3% (inactive) | 84% (active) and 78% (active) | 98% (active) and 84.7% (active) | -13% (inactive) and -27% (inactive) | 98% (active) and 95% (active) | 99.2% (active) and 86.2% (active) | -8% (inactive) and -9% (inactive) | 99% (active) and 96% (active) | 99.6% (active)
C=C1C(=O)C23OC2C1CCC(=O)C1(C)CC[C@H](OC(C)=O)C(C)(C)[C@H]1CC3=O (stereo not given in full) | 96% (active) | -2% (inactive) | 99.2% (active) | 98% (active) | 1% (inactive) | 99.5% (active) | 98% (active) | 0% (inactive) | 99.5% (active) | 95% (active) | -1% (inactive) | 99% (active) | 98% (active) | -1% (inactive) | 99% (active) | 98% (active) | -1% (inactive) | 99.2% (active)
CCOC(=O)c1c[nH]c2c(ccc3cccnc32)c1=O | 10% (inactive) and 5% (inactive) | 64% (inactive) and 66% (inactive) | 38% (inactive) and 38.8% (inactive) | 7% (inactive) and -15% (inactive) | 64% (inactive) and 43% (inactive) | 13.9% (inactive) and 12.2% (inactive) | 8% (inactive) and -1% (inactive) | 85% (active) and 56% (inactive) | 10.8% (inactive) and 52.7% (inactive) | 3% (inactive) and -3% (inactive) | 43% (inactive) and 41% (inactive) | 26.9% (inactive) and 24.3% (inactive) | -3% (inactive) and 4% (inactive) | 48% (inactive) and 43% (inactive) | 18.4% (inactive) and 6.8% (inactive) | 2% (inactive) and -1% (inactive) | 84% (active) and 79% (active) | 37.7% (inactive) and 79.8% (active)
CC(C)=CCC(O)C1=CC(=O)c2c(O)ccc(O)c2C1=O (stereo not given) | 44% (inactive) | 59% (inactive) | 9.15% (inactive) and 87.9% (active) and 4.05% (inactive) | 46% (inactive) | 66% (inactive) | 15.9% (inactive) and 90.7% (active) and 54.8% (inactive) | 43% (inactive) | 92% (active) | 12.4% (inactive) and 91.5% (active) and 30.6% (inactive) | 59% (inactive) | 94% (active) | 16.1% (inactive) and 89.1% (active) and 33.1% (inactive) | 62% (inactive) | 87% (active) | 22.6% (inactive) and 88% (active) and 36.5% (inactive) | 43% (inactive) | 60% (inactive) | 26.6% (inactive) and 85.2% (active) and 9.65% (inactive)

— PubChem BioAssay (NCI)
